Source: PubChem BioAssay (several laboratories)
E coli growth-1 – E. coli growth inhibition; OD600 absorbance (no concentration beside the values); 0.21% of 330,000 active; Escherichia coli growth, OD600, 23 h; active compounds read low;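 active means OD600 absorbance below the run mean of sample wells minus 3.6 SD, in any replicate, cut at about 0.56 in these data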
phage Ecoli inh – E. coli growth loss with phage present. growth absorbance. inhibition, % at 11.9 µM. 0.26% of 360,000 active. AID 651602; in the data active means inhibition above about 11%
Tat transport – blocks Tat-dependent protein export in E. coli; 0.036% of 340,000 active; inhibition, % at 10 µM; AID 488895; E. coli MC4100 TorA-mCherry Tat export, fluorescence;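 active means mean replicate inhibition at least 50% and at least half of replicates individually reaching 50%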;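 further: exported cargo escapes ClpAP degradation while cytoplasmic cargo is degraded and loses fluorescence; 0% = median of neutral control wells and 100% = median of NaSCN control wells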
AddAB inh – less growth of phage-infected E. coli with AddAB; 0.29% of 330,000 active; inhibition, % at 11.9 µM; E. coli expressing H. pylori AddAB, absorbance growth; AID 435030; in the data active means inhibition above about 12%;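 further: 0% = vehicle wells of infected cells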
E coli growth-2 – reduces bacterial viability in AddAB counter-screen. E. coli V3065 growth, OD600 absorbance, 18 h. inhibition, % at 11.9 µM. 0.27% of 330,000 active. AID 449728;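 active means inhibition above the campaign's mean inhibition across all tested compounds plus 3 SD, cut at about 9.9% in these data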;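 further: uninfected addAB+ strain grown without phage in ampicillin broth; 0% = DMSO wells and 100% = ciprofloxacin 0.95 µg/ml wells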
An asterisk follows results filed as active; nt = no result given. Rows were chosen to be rich in hits. Some 0.5% of all compounds tested hit in one or more screens of this group.

SMILES | E coli growth-1 | phage Ecoli inh | Tat transport | AddAB inh | E coli growth-2
CC[C@H]1OC(=O)[C@H](C)[C@@H](O[C@H]2C[C@@](C)(OC)[C@@H](O)[C@H](C)O2)[C@H](C)[C@@H](O[C@@H]2O[C@H](C)C[C@H](N(C)C)[C@H]2O)[C@](C)(O)C[C@@H](C)C(=NOCOCCOC)[C@H](C)[C@@H](O)[C@]1(C)O | nt | 10 | 3 | 9 | 11*
COC1C=CO[C@@]2(C)Oc3c(C)c(O)c4c(O)c(c5c(nc6cc(C)ccn65)c4c3C2=O)NC(=O)C(C)=CC=CC(C)C(O)C(C)C(O)C(C)C(OC(C)=O)C1C (some centres undefined) | 0.062* | nt | nt | nt | nt
COc1ccccc1Nc1nc(NCc2ccco2)c2ccccc2n1 | 0.59 | 4 | nt | -1 | 1
COc1cc2nc(N(C)C)nc(N)c2cc1OC | 0.76 | 0 | -4 | 1 | -2
O=C(C=Cc1cn(-c2ccccc2)nc1-c1ccc2c(c1)OCCO2)NCCO | 0.7 | nt | nt | nt | nt
CCOC1OC(C(=O)NCc2ccccc2)=CC(c2cn(C(C)=O)c3ccccc23)C1CCCO (centres undefined) | 0.68 | nt | nt | nt | nt
NC(C(=O)NC1C(=O)N2C(C(=O)O)=C(Cl)CSC12)c1ccccc1 (centres undefined) | 0.06* | nt | nt | nt | nt
CCC(C)Cc1cn(C(CCCN=C(N)N)C(=O)NCCCCCCCCCCC(=O)N2CCNCC2)nn1 (centres undefined) | 0.65 | nt | nt | nt | nt
COC(=O)NN=Cc1ccc([N+](=O)[O-])o1 | 0.051* | nt | nt | nt | nt
CCOC(=O)C1C2COc3ccc(OC)cc3C2N2C(=O)c3cc(F)c(F)cc3NC(=O)[C@@]12C (some centres undefined) | 0.68 | nt | nt | nt | nt
O=C(Nc1ccncc1)Nc1ccc(Cl)cc1 | 0.52* | 7 | 9 | -1 | 1
CC1CCCCC1NC(=O)C1CCN(S(=O)(=O)c2ccc(-n3cnnn3)cc2)CC1 (centres undefined) | 0.77 | 3 | 6 | 10 | 38*
Oc1c(Br)cc(Br)cc1CNc1cccc2cccnc12 | 0.64 | 0 | -3 | -2 | -4
CN1CCN(C(c2ccccc2)c2ccccc2)CC1 | 0.68 | 4 | -10 | 0 | -2
C/C=C1\NC(=O)[C@H](CC(N)=O)N(C)C(=O)C([C@@H](C)O)NC(=O)C(CCCc2ccc(OC)cc2)NC(=O)[C@H](C(C)C)NC(=O)/C(=C\C)NC(=O)[C@H](O)[C@@H](C[C@@H](O)CCCCCCC)NC(=O)[C@H](C)NC(=O)CN(C)C(=O)[C@H](CCC(N)=O)NC1=O (some centres undefined) | 0.52* | 1 | 12 | nt | nt
OCC1(CO)COC(c2ccccc2)=N1 | 0.63 | 0 | 16 | 1 | -1
CCCCCCCCCCCCCCCC[n+]1ccc(C(N)=O)cc1 | 0.32* | 5 | 51* | -1 | -3
OCCNc1nc(Nc2ccc(Br)cc2)nc2ccccc12 | 0.4* | 4 | nt | -2 | -1
Cc1cc(O)c2c(c1O)C(=O)[C@]13C(=C2O)C(=O)[C@@H]2[C@@H](O)[C@H]1[C@@H]1[C@H](O)[C@H]3C(=O)C3=C(O)c4c(O)cc(C)c(O)c4C(=O)[C@]312 | 0.55 | nt | 27 | 12 | 9.9*
CCCCCCCCCCCCCCCC[n+]1ccc(C=NO)cc1 | 0.4* | nt | nt | nt | nt
C=Cn1cc[n+](CC(=O)c2ccc(-c3ccccc3)cc2)c1 | 0.68 | 6 | 2 | 11 | 13*
CCOC1OC(C(=O)N2CCOCC2)=CC(c2ccccc2)C1CCCO (centres undefined) | 0.71 | nt | nt | nt | nt
C=CCOC(=O)c1cn(CC)c2nc(C)ccc2c1=O | 0.52* | 2 | -9 | 1 | -1
CCOC(=O)N/N=C/C(Cl)=C/c1ccccc1 | nt | 2 | 5 | 9 | 13*
CCN1/C(=C/c2ccc3ccccc3[n+]2CC)C=Cc2ccccc21 | nt | 12* | -15 | 10 | 11*
SMILES | E coli growth-1 | phage Ecoli inh | Tat transport | AddAB inh | E coli growth-2
COc1ccc(C2CC=C(C(=O)O)C(c3cccc(Cl)c3)N2S(=O)(=O)c2ccc(Cl)cc2)cc1 (centres undefined) | 0.67 | nt | nt | nt | nt
CCN1C(=O)C2C(c3ccc(C)cc3)N3C(=O)N(c4cccc(Cl)c4)C(=O)[C@@]3(CC(C)C)C2C1=O (some centres undefined) | 0.7 | nt | nt | nt | nt
O=C(NC(=S)NNC(=O)c1ccccc1O)c1ccc([N+](=O)[O-])cc1 | nt | 6 | 12 | 11 | 16*
CS(=O)(=O)N1CCN(c2ccccc2NC(=O)c2ccc([N+](=O)[O-])o2)CC1 | 0.69 | 1 | 0 | 1 | 0
CCOC(=O)c1c(-c2ccc(-c3ccccc3)cc2)csc1NC(=O)CNCCN(C)C | 0.41* | -3 | 13 | -6 | -3
O=[N+]([O-])c1cccc2nc3ccccc3c(NCCCn3ccnc3[N+](=O)[O-])c12 | nt | 16* | 2 | nt | nt
Cc1ccccc1NC1=C/C(=N\S(=O)(=O)c2ccc(C(=O)O)cc2)c2ccccc2C1=O | 0.64 | 6 | -16 | 11 | 4
COCC1=C(C(=O)OC(C)OC(=O)OC(C)C)N2C(=O)[C@@H](NC(=O)/C(=N\OC)c3csc(N)n3)[C@H]2SC1 (some centres undefined) | nt | 7 | -4 | -1 | 2
